Laboratory results as given in PubChem BioAssay.
For some assays here: Results with a measured potency or affinity are listed apart. Activity calls are given as the source filed them. Unless noted, the rule behind the calls is not given here.

Legend:
[1] = antimalarial activity against Dd2 strain (AID 2302;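 active = growth inhibition above 50% at the single 2 µM test dose, taken to imply half-maximal potency below 2 µM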;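 note: 0% = DMSO untreated growth and 100% = chloroquine plus artemisinin killed control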); conditions: P. falciparum Dd2 in RBCs, LDH growth readout, 72 h; at 2 µM; active compounds read high
[2] = human hepatoma cell viability loss – ATP luminescence, cytotoxicity control for P. falciparum antimalarial project, primary screen (AID 2303;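 active = inhibition above 50%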;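 note: 0% = DMSO wells and 100% = digitonin-killed cells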); conditions: HepG2 viability, 24-48 h, at 10 µM, active compounds read high
[3] = target: L-lactate dehydrogenase (Plasmodium falciparum (isolate CDC / Honduras)) (UniProt Q27743); experiment: PfLDH activity inhibition – cell lysate, 3D7 strain, counter-screen for P. falciparum growth inhibition project (AID 2304);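 note: 0% = vehicle and 100% = reference inhibitor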; conditions: P. falciparum 3D7 crude extract, LDH APAD/NBT absorbance; at 2 µM; active compounds read high
L-lactate dehydrogenase (Plasmodium falciparum (isolate CDC / Honduras)), sequence (Q27743 whole entry, looked up): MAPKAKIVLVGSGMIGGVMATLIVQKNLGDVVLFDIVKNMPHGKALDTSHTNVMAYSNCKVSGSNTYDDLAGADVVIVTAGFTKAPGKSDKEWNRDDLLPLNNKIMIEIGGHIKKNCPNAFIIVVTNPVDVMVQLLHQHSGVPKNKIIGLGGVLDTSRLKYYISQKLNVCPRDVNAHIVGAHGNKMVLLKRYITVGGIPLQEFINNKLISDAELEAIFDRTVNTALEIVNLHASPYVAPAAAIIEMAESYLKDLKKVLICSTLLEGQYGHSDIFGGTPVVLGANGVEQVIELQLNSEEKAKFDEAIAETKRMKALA

[4] = inhibition of 3D7 malaria parasite growth – strain 3D7 (AID 2306);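 note: 0% = DMSO wells and 100% = chloroquine plus artemisinin control wells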; conditions: P. falciparum 3D7 erythrocytic growth, LDH absorbance, 72 h; at 2 µM; active compounds read high
[5] = target: Calcium-dependent protein kinase 1 (Plasmodium falciparum (isolate 3D7)) (UniProt P62344); experiment: PfCDPK1 kinase inhibitors, biochemical, TCAMS library (AID 1159585; cut-off not given, nearly all actives have IC50 up to about 0.98 µM;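 note: inhibitors leave more ATP so luminescence rises with inhibition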); conditions: recombinant PfCDPK1, Kinase-Glo ATP depletion luminescence
Calcium-dependent protein kinase 1 (Plasmodium falciparum (isolate 3D7)), sequence (P62344 whole entry, looked up): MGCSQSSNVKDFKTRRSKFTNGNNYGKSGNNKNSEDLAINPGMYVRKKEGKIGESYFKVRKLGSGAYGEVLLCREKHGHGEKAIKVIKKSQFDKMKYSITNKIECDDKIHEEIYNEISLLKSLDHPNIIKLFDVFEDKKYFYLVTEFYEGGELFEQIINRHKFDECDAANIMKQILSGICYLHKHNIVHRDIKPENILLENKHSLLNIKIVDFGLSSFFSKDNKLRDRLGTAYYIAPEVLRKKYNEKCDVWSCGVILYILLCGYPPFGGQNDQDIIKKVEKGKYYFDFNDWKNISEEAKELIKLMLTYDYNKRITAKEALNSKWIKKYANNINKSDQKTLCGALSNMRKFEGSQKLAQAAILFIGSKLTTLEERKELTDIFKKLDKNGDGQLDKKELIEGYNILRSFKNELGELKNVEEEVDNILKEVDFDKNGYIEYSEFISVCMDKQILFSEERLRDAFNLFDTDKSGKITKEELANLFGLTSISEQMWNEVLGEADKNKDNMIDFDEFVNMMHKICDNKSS

[6] = target: Plasmodium falciparum protein kinase 6 (PK6, PF3D7_1337100) (UniProt Q8IDW1); experiment: PfPK6 kinase inhibitors, biochemical, TCAMS library (AID 1159586); conditions: recombinant PfPK6, Kinase-Glo ATP depletion luminescence
Plasmodium falciparum protein kinase 6 (PK6, PF3D7_1337100), sequence (Q8IDW1 1-305): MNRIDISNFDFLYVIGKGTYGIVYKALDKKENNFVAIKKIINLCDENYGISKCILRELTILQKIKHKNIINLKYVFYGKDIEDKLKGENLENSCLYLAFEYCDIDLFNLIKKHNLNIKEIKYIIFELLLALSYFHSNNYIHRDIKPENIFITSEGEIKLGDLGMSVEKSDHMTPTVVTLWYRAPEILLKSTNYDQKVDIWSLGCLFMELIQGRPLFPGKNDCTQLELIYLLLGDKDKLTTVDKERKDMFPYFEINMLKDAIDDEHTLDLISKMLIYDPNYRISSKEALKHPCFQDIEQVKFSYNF

[7] = target: Protein kinase 7 (PK7), Plasmodium falciparum 3D7 (PF3D7_0213400) (UniProt Q7YTF7); experiment: inhibition of Plasmodium PK7 catalytic activity – biochemical, TCAMS antimalarial set, Kinase-Glo luminescence (AID 1159587); conditions: recombinant PfPK7, Kinase-Glo ATP depletion luminescence
Protein kinase 7 (PK7), Plasmodium falciparum 3D7 (PF3D7_0213400), sequence (Q7YTF7 1-343): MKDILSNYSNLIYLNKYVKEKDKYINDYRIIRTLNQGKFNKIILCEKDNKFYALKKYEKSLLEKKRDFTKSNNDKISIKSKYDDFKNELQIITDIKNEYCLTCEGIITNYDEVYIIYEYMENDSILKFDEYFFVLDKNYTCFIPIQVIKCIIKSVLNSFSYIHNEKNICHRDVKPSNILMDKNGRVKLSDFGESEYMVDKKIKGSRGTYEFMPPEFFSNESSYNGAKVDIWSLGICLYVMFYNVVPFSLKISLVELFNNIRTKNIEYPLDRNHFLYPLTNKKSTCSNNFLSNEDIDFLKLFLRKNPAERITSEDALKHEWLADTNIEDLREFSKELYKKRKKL

[8] = target: Calcium-dependent protein kinase 4 (Plasmodium falciparum (isolate 3D7)) (UniProt Q8IBS5); experiment: PfCDPK4 kinase inhibitors, biochemical, TCAMS library (AID 1159588; cut-off not given, nearly all actives have IC50 up to about 0.91 µM); conditions: recombinant PfCDPK4, Kinase-Glo ATP depletion luminescence
Calcium-dependent protein kinase 4 (Plasmodium falciparum (isolate 3D7)), sequence (Q8IBS5 whole entry, looked up): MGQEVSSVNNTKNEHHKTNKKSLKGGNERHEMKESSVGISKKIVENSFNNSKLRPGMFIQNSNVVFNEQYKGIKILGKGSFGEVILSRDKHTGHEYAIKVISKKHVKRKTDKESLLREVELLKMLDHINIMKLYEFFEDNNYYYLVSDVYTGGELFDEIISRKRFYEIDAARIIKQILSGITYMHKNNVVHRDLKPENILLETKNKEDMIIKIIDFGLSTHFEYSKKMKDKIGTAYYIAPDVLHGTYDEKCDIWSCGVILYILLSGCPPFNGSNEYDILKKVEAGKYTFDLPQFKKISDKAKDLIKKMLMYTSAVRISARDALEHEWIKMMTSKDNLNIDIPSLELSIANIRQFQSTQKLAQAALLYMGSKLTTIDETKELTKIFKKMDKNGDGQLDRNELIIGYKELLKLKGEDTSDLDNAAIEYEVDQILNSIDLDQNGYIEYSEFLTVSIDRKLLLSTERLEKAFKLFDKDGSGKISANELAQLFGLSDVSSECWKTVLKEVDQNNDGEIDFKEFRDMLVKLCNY

CN1CCC(NCc2ccc(-c3cnc(NCc4ccccc4)nc3)cc2)CC1
active: growth inhibition [1] 64% | growth inhibition [4] 91%
inactive: inhibition [2] 23% | inhibition [3] 4% | outcome [5] | outcome [6] | outcome [7] | outcome [8]

COc1ccc2ncc(Cl)c(CCN3C[C@H](CNCc4ccc5c(n4)NC(=O)CS5)[C@H](O)C3)c2n1
inactive: growth inhibition [1] 16% | inhibition [2] 2% | inhibition [3] 3% | outcome [5] | outcome [6] | outcome [7] | outcome [8]
active: growth inhibition [4] 94%

CC(=O)Nc1ncc(C(=O)Nc2cccc(-c3ccc(-c4nc5ccc(C(F)(F)F)cc5[nH]4)s3)c2)s1
active: growth inhibition [1] 99% | inhibition [2] 90% | growth inhibition [4] 101%
inactive: inhibition [3] 5% | outcome [5] | outcome [6] | outcome [7] | outcome [8]

COc1cccc(CNc2ncc(-c3ccsc3)c(-c3nccs3)n2)c1
inactive: inhibition [2] 9% | inhibition [3] 3% | outcome [5] | outcome [6] | outcome [7] | outcome [8]
active: growth inhibition [1] 82% | growth inhibition [4] 89%

Cc1sc(C)c(C(F)(F)F)c1CNCCCNc1cc(=O)c2ccccc2[nH]1
inactive: growth inhibition [1] 43% | inhibition [2] -3% | inhibition [3] -1% | outcome [5] | outcome [6] | outcome [7] | outcome [8]
active: growth inhibition [4] 96%

COc1cccc2c(NN=Cc3ccccc3F)ccnc12
inactive: growth inhibition [1] 37% | inhibition [2] 6% | inhibition [3] 1% | outcome [5] | outcome [6] | outcome [7] | outcome [8]
active: growth inhibition [4] 96%

CCNc1cc(C(=O)N[C@@H](Cc2ccccc2)[C@H](O)CNCc2cccc(OC)c2)c(OC)c(N2CCCCS2(=O)=O)c1
active: growth inhibition [1] 96% | growth inhibition [4] 97%
inactive: inhibition [2] 11% | inhibition [3] -8% | outcome [5] | outcome [6] | outcome [7] | outcome [8]

N#CC(c1ccc(Cl)cc1)c1ccc2c(C(F)(F)F)cc(C(F)(F)F)nc2n1 (stereo not given)
active: growth inhibition [1] 54% | inhibition [2] 68% | growth inhibition [4] 97%
inactive: inhibition [3] 1% | outcome [5] | outcome [6] | outcome [7] | outcome [8]

C=CCn1c(=N)c(C(=O)NC2CCCCC2)cc2c(=O)n3cccc(C)c3nc21
active: growth inhibition [1] 58% | growth inhibition [4] 92%
inactive: inhibition [2] 0% | inhibition [3] 4% | outcome [5] | outcome [6] | outcome [7] | outcome [8]

CC1CCN(c2nc(C(=O)Nc3ccc(F)cc3C(F)(F)F)c(C(C)C)s2)CC1
inactive: inhibition [2] 5% | inhibition [3] -5% | outcome [5] | outcome [6] | outcome [7] | outcome [8]
active: growth inhibition [1] 66% | growth inhibition [4] 101%

CCCC(C)Nc1nc(C)cc(N[C@@H](CC(C)C)C(=O)NCc2cccc(F)c2)n1 (stereo not given in full)
active: growth inhibition [1] 63% | growth inhibition [4] 96%
inactive: inhibition [2] 1% | inhibition [3] 0% | outcome [5] | outcome [6] | outcome [7] | outcome [8]

O=C(C1CCN(c2nnnn2-c2ccccc2)CC1)N1CCc2ccccc2C1
active: growth inhibition [1] 97% | growth inhibition [4] 97%
inactive: inhibition [2] -7% | inhibition [3] -9% | outcome [5] | outcome [6] | outcome [7] | outcome [8]

O=C(NCc1ccc(Cl)c(Cl)c1)c1ccc(C2CCN(Cc3ccc4nc[nH]c4c3)CC2)cc1
inactive: growth inhibition [1] 31% | inhibition [2] 1% | inhibition [3] -1% | outcome [5] | outcome [6] | outcome [7] | outcome [8]
active: growth inhibition [4] 100%

N#Cc1ccc2[nH]cc(-c3cn4cc(SC5CCCC5)ccc4n3)c2c1
active: growth inhibition [4] 92%
inactive: growth inhibition [1] 21% | inhibition [2] 1% | inhibition [3] 3% | outcome [5] | outcome [6] | outcome [7] | outcome [8]

O=c1cc(NCCCNCc2scc3c(Cl)cc(C(F)(F)F)nc23)[nH]c2ccccc12
inactive: growth inhibition [1] 21% | inhibition [2] 9% | inhibition [3] -1% | outcome [5] | outcome [6] | outcome [7] | outcome [8]
active: growth inhibition [4] 99%

CCc1ccc(CN2CCCCC(NC(=O)c3cc(-c4ccccc4F)cs3)C2)cc1 (stereo not given)
active: growth inhibition [4] 87%
inactive: growth inhibition [1] 12% | inhibition [2] 25% | inhibition [3] -4% | outcome [5] | outcome [6] | outcome [7] | outcome [8]

O=C(O)C[C@H](NC(=O)[C@@H]1CCCN1C(=O)c1cccc(-c2ccc(Cl)c(Cl)c2)c1)C(=O)O
inactive: growth inhibition [1] 0% | inhibition [2] -1% | inhibition [3] 0% | outcome [5] | outcome [6] | outcome [7] | outcome [8]
active: growth inhibition [4] 84%

COc1cc(Cc2cnc(N)nc2N)cc(OCCCCC2SC(=O)NC2=O)c1OC (stereo not given)
inactive: growth inhibition [1] 0% | inhibition [2] -9% | inhibition [3] 7% | outcome [5] | outcome [6] | outcome [7] | outcome [8]
active: growth inhibition [4] 94%

O=C(Nc1ccc(C(F)(F)F)cc1)c1cccc(S(=O)(=O)NC2CCN(CC3CCCCC3)CC2)c1
inactive: growth inhibition [1] 12% | inhibition [2] 18% | inhibition [3] -3% | outcome [5] | outcome [6] | outcome [7] | outcome [8]
active: growth inhibition [4] 99%

N#Cc1ccc(-c2ccc(C(=O)NC3CCN(CCN4CCC(c5cn(CCO)c6ccccc56)CC4)CC3)cc2)cc1
active: growth inhibition [1] 79% | growth inhibition [4] 100%
inactive: inhibition [2] 30% | inhibition [3] -2% | outcome [5] | outcome [6] | outcome [7] | outcome [8]

O=C(NCCN1CCOCC1)c1ccc(CNC(=O)c2ccc(O)c(-c3ccc(Cl)c(Cl)c3)c2)cc1
active: growth inhibition [1] 55% | growth inhibition [4] 87%
inactive: inhibition [2] 3% | inhibition [3] -1% | outcome [5] | outcome [6] | outcome [7] | outcome [8]

O=C(Nc1ccc2c(c1)CCC2)c1ccc(CN2CCCN(Cc3cccc(O)c3)CC2)cc1
inactive: growth inhibition [1] 46% | inhibition [2] 45% | inhibition [3] -1% | outcome [5] | outcome [6] | outcome [7] | outcome [8]
active: growth inhibition [4] 88%

O=C(NCc1cccc(F)c1)Nc1ccc(-c2cccc(-c3nc4ccc(F)cc4[nH]3)c2)cc1
inactive: growth inhibition [1] 2% | inhibition [2] 31% | inhibition [3] 7% | outcome [5] | outcome [6] | outcome [7] | outcome [8]
active: growth inhibition [4] 88%

CCOc1ccc(-c2nonc2NC(=O)c2ccccc2F)cc1OCC
inactive: inhibition [2] -8% | inhibition [3] 0% | outcome [5] | outcome [6] | outcome [7] | outcome [8]
active: growth inhibition [1] 100% | growth inhibition [4] 90%

Cc1ccc(C(=O)Nc2cccc(-c3ccc(N4CCN(C)CC4)nn3)c2)cc1[N+](=O)[O-]
inactive: growth inhibition [1] 40% | inhibition [2] 32% | inhibition [3] -2% | outcome [5] | outcome [6] | outcome [7] | outcome [8]
active: growth inhibition [4] 99%

CC1CN(c2ccc(NC(=O)c3ccc(F)cc3)cc2)CCN1Cc1cccc(F)c1 (stereo not given)
inactive: inhibition [2] 11% | inhibition [3] 2% | outcome [5] | outcome [6] | outcome [7] | outcome [8]
active: growth inhibition [1] 76% | growth inhibition [4] 81%

CC(C)CNC(=S)N1CCCN(c2nc3ccc(Cl)cc3s2)CC1
active: growth inhibition [4] 95%
inactive: growth inhibition [1] 11% | inhibition [2] 28% | inhibition [3] -3% | outcome [5] | outcome [6] | outcome [7] | outcome [8]

COc1cc(Cn2ccc3c4c(N)nc(N)nc4ccc32)cc(OC)c1OC
inactive: inhibition [3] 3% | outcome [5] | outcome [6] | outcome [7] | outcome [8]
active: growth inhibition [1] 97% | inhibition [2] 66% | growth inhibition [4] 94%

NC1CCCN(Cc2cccc(-c3ccc(-c4nc5ccccc5[nH]4)cc3)c2)C1 (stereo not given)
inactive: inhibition [2] 25% | inhibition [3] -6% | outcome [5] | outcome [6] | outcome [7] | outcome [8]
active: growth inhibition [1] 73% | growth inhibition [4] 101%

CCOC(=O)CNCC(=O)c1ccc(OCc2ccccc2)cc1
active: growth inhibition [4] 95%
inactive: growth inhibition [1] 43% | inhibition [2] 4% | inhibition [3] -3% | outcome [5] | outcome [6] | outcome [7] | outcome [8]

COc1cccc(CNC[C@@H](O)[C@H](Cc2ccccc2)NC(=O)c2cc(OC(C)C)cc(N3CCCCS3(=O)=O)c2)c1
inactive: growth inhibition [1] 49% | inhibition [2] 8% | inhibition [3] 5% | outcome [5] | outcome [6] | outcome [7] | outcome [8]
active: growth inhibition [4] 95%

CC(C)(C)C1CCC(C(=O)c2ccc3ccccc3c2O)CC1 (stereo not given)
active: growth inhibition [1] 63% | growth inhibition [4] 83%
inactive: inhibition [2] -4% | inhibition [3] -1% | outcome [5] | outcome [6] | outcome [7] | outcome [8]

NC1CCN(Cc2cccc(-c3ccc(-c4nc5ccccc5[nH]4)cc3)c2)C1 (stereo not given)
inactive: inhibition [2] 24% | inhibition [3] -7% | outcome [5] | outcome [6] | outcome [7] | outcome [8]
active: growth inhibition [1] 58% | growth inhibition [4] 100%

CCN(CCCN1CCCCC1)c1cc(C)nc(Nc2ccc(C)c(Br)c2)n1
inactive: inhibition [2] 42% | inhibition [3] -8% | outcome [5] | outcome [6] | outcome [7] | outcome [8]
active: growth inhibition [1] 98% | growth inhibition [4] 102%

COc1ccc(S(=O)(=O)Nc2cc(C)cc(Br)c2OC)cc1N1CCN(C(=O)C(Cl)(Cl)Cl)CC1
active: growth inhibition [1] 66% | growth inhibition [4] 91%
inactive: inhibition [2] 9% | inhibition [3] 0% | outcome [5] | outcome [6] | outcome [7] | outcome [8]

CC(=O)Nc1ccc2[nH]cc(C3CCN(CC4CCN(C(=O)/C=C/c5ccc(Cl)c(Cl)c5)CC4)CC3)c2n1
inactive: inhibition [2] 21% | inhibition [3] -2% | outcome [5] | outcome [6] | outcome [7] | outcome [8]
active: growth inhibition [1] 99% | growth inhibition [4] 100%

CC(C)c1ccc(CN2CCC(NC(=O)c3ccc(-c4ccccc4F)s3)CC2)cc1
inactive: growth inhibition [1] 13% | inhibition [2] 46% | inhibition [3] 2% | outcome [5] | outcome [6] | outcome [7] | outcome [8]
active: growth inhibition [4] 81%

COc1cc(Cc2cnc(N)nc2N)ccc1OCc1ccc(-c2ccccc2C#N)cc1
active: growth inhibition [4] 93%
inactive: growth inhibition [1] 3% | inhibition [2] 32% | inhibition [3] 6% | outcome [5] | outcome [6] | outcome [7] | outcome [8]

Cc1cc(N(C)CCCN(C)C)nc(Nc2ccc(Br)cc2)n1
inactive: inhibition [2] 4% | inhibition [3] 1% | outcome [5] | outcome [6] | outcome [7] | outcome [8]
active: growth inhibition [1] 84% | growth inhibition [4] 100%

Cc1[nH]c(C)c(-c2ccc(/C=C/c3ccccn3)cc2)c(=O)c1Cl
active: growth inhibition [1] 96% | growth inhibition [4] 97%
inactive: inhibition [2] -9% | inhibition [3] -2% | outcome [5] | outcome [6] | outcome [7] | outcome [8]
